PubChem BioAssay (NCATS)
Records with an inconclusive call do not appear. A call without a number means that no potency is given here. Active and inactive are the calls of the source. Calls come from the whole dose curve; as a rule, active = well fitted inhibition curve with a large enough effect; inconclusive = small, poorly fitted or top-dose-only effect; inactive = no such curve, though single readings can be large or run the other way.
Potency is the fitted concentration of half-maximal effect.

Each compound was assayed against Thioredoxin reductase 1, cytoplasmic (Rattus norvegicus) (UniProt O89049) (assay: qHTS Assay for Inhibitors of Mammalian Selenoprotein Thioredoxin Reductase 1 (TrxR1) (AID 488773; note: nearly all actives have a fitted effect of over 40% in size)). Settings: purified TrxR1 enzyme activity; Potency: inhibition; series mostly up to 57.1 µM.
Thioredoxin reductase 1, cytoplasmic (Rattus norvegicus), sequence (O89049 whole entry, looked up): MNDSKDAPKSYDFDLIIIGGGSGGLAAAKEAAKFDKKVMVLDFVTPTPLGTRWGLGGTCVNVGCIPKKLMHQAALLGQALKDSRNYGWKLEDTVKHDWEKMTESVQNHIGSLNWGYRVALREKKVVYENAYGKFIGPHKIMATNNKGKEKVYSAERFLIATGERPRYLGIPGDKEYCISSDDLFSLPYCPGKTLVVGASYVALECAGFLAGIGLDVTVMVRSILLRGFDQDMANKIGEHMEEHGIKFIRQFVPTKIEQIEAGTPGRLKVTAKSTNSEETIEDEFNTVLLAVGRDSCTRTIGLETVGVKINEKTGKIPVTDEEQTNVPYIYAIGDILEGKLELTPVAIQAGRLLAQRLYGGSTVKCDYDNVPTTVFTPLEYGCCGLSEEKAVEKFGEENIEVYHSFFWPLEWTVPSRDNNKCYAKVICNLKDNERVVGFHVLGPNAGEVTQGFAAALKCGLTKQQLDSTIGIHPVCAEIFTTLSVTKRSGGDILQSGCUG
From the text: The selenoprotein thioredoxin reductase (TrxR; EC 1.8.1.9) is a FAD containing homodimeric pyridine nucleotide-disulfide oxidoreductase with many cellular roles. Together with NADPH and its prime substrate thioredoxin (Trx), the enzyme forms the core of the Trx system. The mammalian Trx system exerts a wide spectrum of functions including redox regulation, antioxidant defense, regulation of transcription factors as well as support of cell growth and replication. Many of these functions involve the reduction of Trx, which may subsequently reduce a number of different substrates including ribonucleotide reductase, peroxiredoxins or NFkB. Mammalian TrxR itself also has a broad substrate specificity, reducing both protein and non-protein substrates, including low molecular weight compounds such as dehydroascorbate, lipoic acid, ubiquinone, and juglone. In addition, several drugs in clinical use for anticancer treatment are indeed known to target TrxR1.
This BioAssay is a validation of an NADPH fluorescence-based, dual-purpose qHTS rTrxR1 assay designed to find potential inhibitors and substrates of rTrxR1. For this particular BioAssay, actives are potential inhibitors. See related BioAssay for substrate data deposition.
Assay protocol: 2 uL of reagents (buffer in column 4 as negative control and 90 nM rTrxR1 in columns 1-3 and 5-48) were dispensed into Greiner black solid-bottom 1,536-well assay plates, followed by 1 uL of NADPH (400 uM final concentration) to each well. The plates were centrifuged at 1000 rpm for 15 seconds and subsequently incubated for 5 min at room temperature (~22 deg C) to allow for rTrxR1 reduction. Compounds (23 nL) were then transferred via Kalypsys pin tool equipped with 1536-pin array (10 nL slotted pins, V&P Scientific, San Diego, CA). In addition, a duplicate 2-fold serial dilution of the control compounds auranofin, a known gold-based TrxR1 inhibitor, and juglone (5-hydroxy-1,4-naphthoquinone), a natural TrxR1 substrate, were pin-transferred to columns 2 and 3, respectively. After incubation for 15 min at room temperature (~22 deg C), 1 uL of selenite (400 uM final concentration) were dispensed to each well. The plate was immediately transferred to a ViewLux high-throughput CCD imager (PerkinElmer), wherein kinetic measurements of NADPH fluorescence (Ex 340 nm, Em 450 nm) were acquired (8 minute kinetic read, see Table 1). Read 1 was utilized to assess the capacity of a compound to serve as an rTrxR1 substrate, i.e. a decrease in NADPH fluorescence compared to the no-compound background is an indication of a substrate behavior for that particular compound. For inhibitory activity of a compound, delta values, computed as the difference in fluorescence intensity between the first and last reads of an 8-minute time kinetic window, were used. All reagents were diluted in an assay buffer consisting of 50 mM Tris-HCl, pH 7.5, 2 mM EDTA, and 0.01% Tween-20.
Throughout the screen, reagent bottle and all liquid lines were made light-tight to minimize reagent degradation. All screening operations were performed on a fully integrated robotic system (Kalypsys, San Diego, CA) containing one RX-130 and two RX-90 anthropomorphic robotic arms (Staubli, Duncan, SC). Library plates were screened starting from the lowest and proceeding to the highest concentration, and a 'double-pinning' step of the highest concentration was required to access higher concentrations of compounds. Vehicle-only plates, with DMSO being pin-transferred to the columns 5-48, were inserted uniformly at the beginning and the end of each library in order to monitor and record any shifts in the background, which can be affected by reagent dispensers or loss in enzyme activity over time. Screening data were corrected, normalized, and concentration-effect relationships were derived by using publicly-available curve fitting algorithms developed in-house (http://ncgc.nih.gov/pub/openhts).
NCCCCCC(=O)O was tested, and the Potency was “inactive”.
CN(C)c1nc(N(C)C)nc(N(C)C)n1 was tested, and the Potency was “inactive”.
NCCc1cnc[nH]1 was tested, and the Potency was “inactive”.
With COc1cc2nc(N3CCN(C(=O)c4ccco4)CC3)nc(N)c2cc1OC the Potency was “inactive”.
With CC(COc1ccccc1)N(CCCl)Cc1ccccc1 (stereo not given) the Potency was “inactive”.
In the case of COc1cc2nc(N3CCN(C(=O)C4COc5ccccc5O4)CC3)nc(N)c2cc1OC (stereo not given), the Potency is reported as “inactive”.
Fc1ccc([C@@H]2CCNC[C@H]2COc2ccc3c(c2)OCO3)cc1 was tested, and the Potency was “inactive”.
Nc1c2c(nc3ccccc13)CCCC2 was tested, and the Potency was “inactive”.
COc1ccc2c(c1)c(CC(=O)O)c(C)n2C(=O)c1ccc(Cl)cc1 was tested, and the Potency was “inactive”.
For CC12CC3CC(C)(C1)CC(N)(C3)C2, the Potency was “inactive”.
CS(=O)(=O)Nc1ccc([N+](=O)[O-])cc1Oc1ccccc1 was tested, and the Potency was “inactive”.
With CCc1cccc2c3c([nH]c12)C(CC)(CC(=O)O)OCC3 (stereo not given) the Potency was “inactive”.
O=c1c(-c2ccc(O)cc2)coc2cc(O)cc(O)c12 was tested, and the Potency was “inactive”.
In the case of OCCN1CCN(CCCN2c3ccccc3Sc3ccc(C(F)(F)F)cc32)CC1, the Potency is reported as “inactive”.
In the case of COc1ccccc1N1CCN(CC(O)COc2cccc3ccccc23)CC1 (stereo not given), the Potency is reported as “inactive”.
For O=C1c2c(O)ccc(O)c2C(=O)c2c(NCCNCCO)ccc(NCCNCCO)c21, the Potency was “inactive”.
For CN(C)C(=O)C(CCN1CCC(O)(c2ccc(Cl)cc2)CC1)(c1ccccc1)c1ccccc1, the Potency was “inactive”.
For Cc1cnc(C(=O)NCCc2ccc(S(=O)(=O)NC(=O)NC3CCCCC3)cc2)cn1, the Potency was “inactive”.
In the case of Cn1cnc2c1c(=O)[nH]c(=O)n2C, the Potency is reported as “inactive”.
For CC(C)C(=O)Nc1ccc([N+](=O)[O-])c(C(F)(F)F)c1, the Potency was “inactive”.
With CCCNCC(O)COc1ccccc1C(=O)CCc1ccccc1 (stereo not given) the Potency was “inactive”.
With Cn1ccc2cc3c(cc21)CCN3C(=O)Nc1cccnc1 the Potency was “inactive”.
Nc1nnc(-c2cccc(Cl)c2Cl)c(N)n1 was tested, and the Potency was “inactive”.
For O=c1[nH]cc(F)c(=O)[nH]1, the Potency was “inactive”.
With CC(C(=O)O)c1cccc(C(=O)c2ccccc2)c1 (stereo not given) the Potency was “inactive”.
O=C1Cc2cc(CCN3CCN(c4nsc5ccccc45)CC3)c(Cl)cc2N1 was tested, and the Potency was “inactive”.
For Cn1c(=O)c2c(ncn2C)n(C)c1=O, the Potency was “inactive”.
CCCCc1oc2ccccc2c1C(=O)c1cc(I)c(OCCN(CC)CC)c(I)c1 was tested, and the Potency was “inactive”.
O=C(c1ccc(F)cc1)C1CCN(CCn2c(=O)[nH]c3ccccc3c2=O)CC1 was tested, and the Potency was “inactive”.
For NC(CO)C(=O)NNCc1ccc(O)c(O)c1O (stereo not given), the Potency was 4.23 µM (active).
In the case of CCOC(=O)c1ncn2c1CN(C)C(=O)c1cc(F)ccc1-2, the Potency is reported as “inactive”.
For Cc1ccc(C(=O)Nc2ccc(S(=O)(=O)O)c3cc(S(=O)(=O)O)cc(S(=O)(=O)O)c23)cc1NC(=O)c1cccc(NC(=O)Nc2cccc(C(=O)Nc3cc(C(=O)Nc4ccc(S(=O)(=O)O)c5cc(S(=O)(=O)O)cc(S(=O)(=O)O)c45)ccc3C)c2)c1, the Potency was “inactive”.
COc1nc(C)nc(Cl)c1NC1=NCCN1 was tested, and the Potency was “inactive”.
For COc1ccc(C2CNC(=O)C2)cc1OC1CCCC1 (stereo not given), the Potency was “inactive”.
C[C@](N)(Cc1ccc(O)c(O)c1)C(=O)O was tested, and the Potency was 3.77 µM (active).
C[C@H]1c2cccc(O)c2C(O)=C2C(=O)[C@]3(O)C(O)=C(C(N)=O)C(=O)[C@@H](N(C)C)[C@@H]3[C@@H](O)[C@@H]21 was tested, and the Potency was “inactive”.
With Cc1cc(C(C)(C)C)c(O)c(C)c1CC1=NCCN1 the Potency was “inactive”.
In the case of NC(=O)OCC(COC(N)=O)c1ccccc1, the Potency is reported as “inactive”.
With CC(CCc1ccc(O)cc1)NCCc1ccc(O)c(O)c1 (stereo not given) the Potency was “inactive”.
With NCCS(=O)(=O)O the Potency was “inactive”.
